From PubChem BioAssay (EPA / NIEHS)
Active and inactive are the calls of the source. The calls were made as follows: active = hit-call score of the fitted dose curve at least 0.9, where 1 is the maximum; inactive = score below 0.9.

Read-out: Interleukin-8 (IL8), CXCL8 (gene 3576)
Test: BSK_3C_IL8: BioMAP Diversity Plus: 3C Assay for Interleukin-8 (IL8) Biomarker Activity (AID 2283020)
Conditions: primary human endothelial cells (HUVEC); actives raise or lower the signal
In short: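 Primary human umbilical vein endothelial cells were dosed for 24 h. IL-8 was quantified by ELISA and fitted bidirectionally against DMSO. Cytotoxicity was assessed in parallel cultures by SRB staining at 560 nm.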

outcome, inactive:
CC[C@H]1CC[C@H](NCc2cc3c(cc2OC)[C@H]2C[C@H]2C(=O)N3C)[C@H](c2ccccc2)N1
Oc1ccc2c(c1)-c1ccccc1C2
Cc1c(-c2cccnc2)c2ccccc2n1CCCCC(=O)O
Cc1ccc(C)c(O)c1
CCCCC(CC)COC(=O)CCCCCCCCC(=O)OCC(CC)CCCC (centres undefined)
Cc1ccc(S(=O)(=O)O)cc1C
Cc1ccc(N)cc1O
C[C@](N)(Cc1ccc(O)c(O)c1)C(=O)O
Cn1cnc([N+](=O)[O-])c1Sc1ncnc2nc[nH]c12
CC(O)CN(CCN(CC(C)O)CC(C)O)CC(C)O (centres undefined)
CNCc1ccc(NC(=O)c2c[nH]c3c2C(=O)CCC3)cc1
CCn1nc(Cc2ccccc2)cc1C1CCN(C[C@H]2C[C@H](N(C)[C@@H](C(=O)O)C(C)C)C[C@@H]2c2cccc(F)c2)CC1
O=C1CCCCCN1
COc1ccc(-n2nc(C(F)F)cc2-c2ccc(S(C)=O)cc2)cc1 (centres undefined)
O=C(O)c1cccc(N(Cc2cccnc2)c2ccc(OC(F)F)c(OC(F)F)c2)c1
CCNc1ccccc1
COC(=O)c1ccccc1O
NC(=O)NO

AC50, active:
CCC(C)(C)C(=O)O[C@H]1C[C@@H](C)C=C2C=C[C@H](C)[C@H](CC[C@@H]3C[C@@H](O)CC(=O)O3)[C@H]21 26.5 µM
CC(C)c1cccc(C(C)C)c1N1C(=O)c2ccc(O)cc2C1=O 4.86 µM
CCCCCCCCCCCCCCCO 31.2 µM
Clc1nc(Cl)c(Cl)c(Cl)c1Cl 14.2 µM
Cc1[nH]cnc1C[C@H]1CCc2c(C)c3ccccc3n2C1=O 22.4 µM
Fc1ccccc1[C@@H](F)COC1CCC(Nc2ncnc3[nH]ncc23)CC1 (some centres undefined) 20 µM
COc1ccc2sc(C(=O)Nc3nnn[nH]3)c(OC(C)C)c2c1 17.9 µM
CCOC(=O)COc1ccc2c(c1)CC(NCC(O)c1cccc(Cl)c1)CC2 (centres undefined) 32.1 µM
CNS(=O)(=O)c1cc(C(=O)N2CCC(CCN3C4CCC3CC(n3c(C)nc5ccccc53)C4)(c3cccc(F)c3)CC2)c(Cl)cc1F (centres undefined) 29.4 µM
O=c1n(CC2CO2)c(=O)n(CC2CO2)c(=O)n1CC1CO1 (centres undefined) 13.2 µM
CN(C)c1ccc(Cc2ccc(N(C)C)cc2)cc1 20 µM
